Assay results: ChEMBL document CHEMBL1961873, “Compounds: GSK PKIS; Assays: Nanosyn kinase panel” (2012)
Where “and” joins values, the source holds several entries; their conditions need not be identical. Equal entries are not always repeated.

What follows are compounds tested against Serine/threonine-protein kinase 10 (Homo sapiens) (UniProt O94804). Conditions: at 0.1 µM.
Serine/threonine-protein kinase 10 (Homo sapiens), sequence (O94804 whole entry, looked up): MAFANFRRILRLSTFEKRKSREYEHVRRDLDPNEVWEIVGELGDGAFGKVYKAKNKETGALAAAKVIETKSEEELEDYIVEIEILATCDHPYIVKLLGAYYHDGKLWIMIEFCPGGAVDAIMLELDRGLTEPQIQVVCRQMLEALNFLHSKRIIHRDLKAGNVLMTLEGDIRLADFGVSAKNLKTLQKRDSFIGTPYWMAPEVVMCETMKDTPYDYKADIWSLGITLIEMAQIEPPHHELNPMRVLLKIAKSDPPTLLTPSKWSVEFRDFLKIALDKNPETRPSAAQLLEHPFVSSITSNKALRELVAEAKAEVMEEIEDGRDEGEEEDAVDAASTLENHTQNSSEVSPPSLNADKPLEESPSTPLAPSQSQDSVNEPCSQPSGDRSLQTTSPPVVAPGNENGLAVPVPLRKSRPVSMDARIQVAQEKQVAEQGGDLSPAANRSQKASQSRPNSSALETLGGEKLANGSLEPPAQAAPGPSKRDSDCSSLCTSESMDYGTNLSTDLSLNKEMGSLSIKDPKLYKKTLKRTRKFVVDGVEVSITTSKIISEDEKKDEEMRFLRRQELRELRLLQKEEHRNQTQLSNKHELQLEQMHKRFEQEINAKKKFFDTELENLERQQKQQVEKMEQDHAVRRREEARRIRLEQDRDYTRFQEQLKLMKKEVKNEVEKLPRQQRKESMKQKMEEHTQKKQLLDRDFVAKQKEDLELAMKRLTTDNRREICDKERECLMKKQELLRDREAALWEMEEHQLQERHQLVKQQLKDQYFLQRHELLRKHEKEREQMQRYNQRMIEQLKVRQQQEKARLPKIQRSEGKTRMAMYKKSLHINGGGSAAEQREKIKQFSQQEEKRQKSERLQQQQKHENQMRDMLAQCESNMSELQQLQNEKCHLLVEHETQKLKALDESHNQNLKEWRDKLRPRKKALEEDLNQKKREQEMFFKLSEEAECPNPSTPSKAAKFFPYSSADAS

Compound | inhibition
CCS(=O)(=O)c1ccc(OC)c(Nc2ncc(-c3cccc(C(C)=O)c3)o2)c1 | 6.16%
FC(F)(F)CNc1nccc(-c2cnn3ncccc23)n1 | 2.56%
CN(C)CCNC(=O)Nc1ccc(N(C)c2ccnc(Nc3ccc(CS(C)(=O)=O)cc3)n2)cc1 | 7.91%
Nc1nccc(-c2c(-c3ccc(F)cc3)ncn2C2CCNCC2)n1 | -0.78% and 0.07%
CN1CCC(n2cnc(-c3ccc(F)cc3)c2-c2ccnc(NCCO)n2)CC1 | 4.56%

What follows are compounds tested against Serine/threonine-protein kinase 10 (Homo sapiens) (UniProt O94804). Conditions: at 1 µM.

Compound | inhibition
CNC(=O)c1cncc(/C=C/c2ccccc2C)c1 | 9.43%
CC(C)c1ccc(-c2cc(-c3c[nH]nc3-c3ccccn3)ccn2)cc1 | 0.62%
Fc1cccc(COc2ccc(Nc3ncncc3C#Cc3ccccc3)cc2Cl)c1 | 11.7%
NS(=O)(=O)c1ccc(N/N=C2\C(=O)Nc3cccc(CCc4ccncc4)c32)cc1 | 0.03%
CCn1c(-c2nonc2N)nc2cncc(C(=O)NCCNC)c21 | 18%
CS(=O)(=O)CCNCc1ccc(-c2ccc3ncnc(Nc4ccc(OCc5cccc(C(F)(F)F)c5)cc4)c3c2)o1 | 11.7%
Cc1cc(O)cc(C)c1/C=C/c1cncc(C(=O)OC(C)(C)C)c1 | 17.5%
O=C(O[C@H]1CN[C@H](C#Cc2cc3ncnc(Nc4ccc(OCc5cccc(F)c5)c(Cl)c4)c3s2)C1)N1CCOCC1 | 19%
c1ccc(-c2n[nH]cc2-c2ccnc(-c3ccc(OCCn4ccnc4)cc3)c2)nc1 | 4.01%
c1cnn2ncc(-c3ccnc(NCCCN4CCOCC4)n3)c2c1 | 1.98%
O=C(O[C@H]1CN[C@H](C#Cc2cc3ncnc(Nc4ccc5c(ccn5Cc5cc(F)ccc5F)c4)c3s2)C1)N1CCOCC1 | 7.76%
O=C(O[C@H]1CN[C@H](C#Cc2cc3ncnc(Nc4ccc5c(cnn5Cc5ccccc5)c4)c3s2)C1)N1CCOCC1 | 7.07%
COc1ccc(Nc2ncc(-c3ccccc3)o2)cc1OC | 11.2%
CC1=C(C(=O)Nc2ccc3[nH]nc(C)c3c2)C(c2ccc(C(F)(F)F)cc2)CC(=O)N1 (stereo unspecified) | 4.46%
Cn1c(-c2nonc2N)nc2cnccc21 | 7.08%
CCS(=O)(=O)c1ccc(OC)c(Nc2ncc(-c3cccc(F)c3)o2)c1 | 24.3%

Compound | inhibition
Cc1nnc(-c2cccc(-c3ccc(C(=O)NCC4CC4)cc3)c2)o1 | 7.39%
COc1cc2c(cc1Nc1nc(Nc3cccc(F)c3C(N)=O)c3cc[nH]c3n1)N(C(=O)CN1CCN(C(C)C)CC1)CC2 | 5.12%
COc1cc(N2CCN(C(C)C)CC2)ccc1Nc1nc(Nc2cccc(F)c2C(=O)O)c2cc[nH]c2n1 | 9.11%
NC(=O)c1ccc2c(-c3ccnc(NCCCO)n3)c(-c3ccc(F)cc3)nn2c1 | 12.3%
COc1ccccc1-c1cc(/C=C2\C(=O)Nc3ncc(Br)cc32)cc(Br)c1O | 5.99%
COC(=O)Nc1nc2ccc(Oc3ccc(NC(=O)Nc4cc(C(F)(F)F)ccc4F)cc3)cc2s1 | 55.4%
CN1CCC(C(=O)Nc2n[nH]c3nc(-c4ccc(O)cc4)c(Br)cc23)CC1 | 13.5% and 9.07%
CCOc1ccc2c(-c3ccnc(Nc4cc(OC)cc(C(F)(F)F)c4)n3)cnn2n1 | 3.44%
CC1=C(C(=O)Nc2ccc3[nH]ncc3c2)C(c2ccc(F)cc2)N=C(c2ccc(C(F)(F)F)nc2)N1 (stereo unspecified) | 2.22%
Nc1ncnc2occ(-c3ccc(NC(=O)Nc4cc(C(F)(F)F)ccc4F)cc3)c12 | 69.2% and 63.1%
CCS(=O)(=O)c1ccc(OC)c(Nc2ncc(-c3cccc(C(C)=O)c3)o2)c1 | 9.95%
FC(F)(F)CNc1nccc(-c2cnn3ncccc23)n1 | 6.33%
CN(C)CCNC(=O)Nc1ccc(N(C)c2ccnc(Nc3ccc(CS(C)(=O)=O)cc3)n2)cc1 | 36.7%
Nc1nccc(-c2c(-c3ccc(F)cc3)ncn2C2CCNCC2)n1 | 4.14% and -0.32%
CN1CCC(n2cnc(-c3ccc(F)cc3)c2-c2ccnc(NCCO)n2)CC1 | 8.57%
